Reference: article PMC12136788
In all, about 24,000 sequences were measured (“enrichment r”: median about 0.99, highest 2% from about 3.7 on). This excerpt belongs to a sample that is enriched for the highest values.

T1: UNK ZnF1-3 (human, UniProt Q9C0B0 31-174)
T1 sequence: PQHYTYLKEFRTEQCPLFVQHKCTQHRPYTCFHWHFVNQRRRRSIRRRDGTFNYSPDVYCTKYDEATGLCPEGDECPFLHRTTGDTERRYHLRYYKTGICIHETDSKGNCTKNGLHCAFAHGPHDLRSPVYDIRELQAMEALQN

B1: chr4:144460044:144460045:+_ENSG00000153147_ENST00000283131|hu_mus|hu_hu_hu_mus_False|98_98 (ssRNA)
RNA: GGGAGUUCUACAGUCCGACGAUCACGGUCCAUAGCCUGAAGAUCUACUUGCGGAUUCCAAUCUGAGUCAUAUAAAAUGACUACAUCAGCAGUUGCAAGAUUGAUGCCCAGACCACCAGCACGUGUGCUUAGCAUAAAUACAAACAACAGAGGAUUGAGCAUCA
B2: chr5:64741823:64741824:+_ENSMUSG00000029174_ENSMUST00000119756|mus_mus|motif|central (ssRNA)
RNA: GGGAGUUCUACAGUCCGACGAUCAAUAAAUAUGUCAGACCCCACAGCUACAGGUCCCACACUAGCAAUAACAGGGAAUCGGAAAACUGUGAUUUCCUUAUGAAACAUUUACCUGUGACUUGAAAGGGUAAGCAAAAACCAUACCAACAGAGGAUUGAGCAUCA
B3: chr16:94664741:94664742:+_ENSMUSG00000040785_ENSMUST00000117648|mus_hu|mus_mus_mus_hu_False|1_98 (ssRNA)
RNA: GGGAGUUCUACAGUCCGACGAUCUGGUACUGAUCUUUGCAUUGGAUAUUCAGGAGAAAGGCUGGCCAAGGGUGUAUAUAUGCUGGUGUACUGGGGCAAACCUGGUAACACGUUUAUGUAUGCUGGCGGUGUCUGGGUGCCAAACAACAGAGGAUUGAGCAUCA
B4: chr1:44133529:44133530:+_ENSG00000066135_ENST00000372396|hu_mus|FALSE|FALSE (ssRNA)
RNA: GGGAGUUCUACAGUCCGACGAUCGAACUCGGCUGCUUCCGGUGUGGGCAGAGUGUGGUCAAUAACCAUGCUGUCCUUCCCAGCUUUCCAAAGUUUGUAGCGUUCCGGCUGGAACCUCCUCACGAACACGUCCAUGGAGAUCUUCAACAGAGGAUUGAGCAUCA
B5: chr10:75008345:75008346:-_ENSG00000213551_ENST00000372950|hu_hu|motif|central (ssRNA)
RNA: GGGAGUUCUACAGUCCGACGAUCCUAUAUCUUAGUCACACACCAGAGUUAAGCCAUCUGUCUUUGCUCAUUUUUCCCUCGGUGGACAACAUAAUAUGUUGGGAAGGGCUUUCCAGGAGGGCAUAACCGGGAGAUGAAUCUUACCAACAGAGGAUUGAGCAUCA
B6: chr1:225611761:225611762:-_ENSG00000143815_ENST00000272163|hu_mus|hu_hu_hu_mus_True|8_88 (ssRNA)
RNA: GGGAGUUCUACAGUCCGACGAUCCCAGGCCAUCGGCCUCUGACCACUUCACCAUCGACAAACUUCCUACUUGGCAUUUUCUAAAAUUAGUCUGGCCGCGCUCCGGCGGGAACUCCAGCCACUCCAGGGAGAAUAGUAGCAGCCCAACAGAGGAUUGAGCAUCA

target: T1, UNK ZnF1-3; test: nsRBNS (natural sequence RNA bind-n-seq); RBNS binding buffer (assumed for nsRBNS): 25 mM Tris pH 7.5, 150 mM KCl, 3 mM MgCl2, 0.01% Triton X-100, 500 ug/ml BSA, 20 U/ml SUPERase-In, 4 C; UNK is unkempt and MSI1 is Musashi-1; names of the RNAs are library labels; protein concentration not given here; high values mean tight binding

Row | Binder | binding signal [enrichment R]
1 | B1 | 1.14
2 | B2 | 1.44
3 | B3 | 0.999
4 | B4 | 0.602
5 | B5 | 1.77
6 | B6 | 1.19
